Results on 35 compounds are retold here after PubChem BioAssay.

SMILES strings stand for the structures. The source made the active and inactive calls.

Tested on in the first assay: not listed separately
Nature of the assay: S. cerevisiae growth modulation with rapamycin, primary screen, strain BY4716, OD600, 96 h (AID 1091). Note: test concentration not given here. The following applies: higher = more signal, called active from +8 up or from −8 down.
In the case of `O=C/C=C/c1ccc(-c2ccccc2)cc1`, the z-score was -5.08 (inactive).
Same read-out and setting: in the case of `CC[C@@H](O[Si](C#C[Si](C(C)C)(C(C)C)C(C)C)(C(C)C)C(C)C)c1cn([C@H](C)c2ccccc2)nn1` it was 0.529 (inactive); in that of `CCOC(=O)C1=CCC(c2cccn2C(=O)OC(C)(C)C)N(S(=O)(=O)c2ccc(C)cc2)C1` (stereo not given), 0.382 (inactive); in that of `CC[C@@H]1C=C(C(=O)O)[C@H](c2cccc(Cl)c2)N1S(=O)(=O)c1ccc(C)cc1`, -0.177 (inactive).
Still for that read-out and setting: in the case of `O=C1O[C@H](c2ccccc2)[C@H](c2ccccc2)N2[C@H]1[C@@H](C(=O)O)[C@]1(C(=O)Nc3ccccc31)[C@H]2c1ccc(OCCO)cc1` it was -0.303 (inactive); in that of `COc1ccc(NN2C(C(O)c3ccc(F)cc3)C=CC3C(=O)N(C4CCCCC4)C(=O)C32)cc1` (stereo not given), 0.91 (inactive); in that of `C=CCNC(=O)[C@@H]1[C@H]2C(=O)O[C@H](c3ccccc3)[C@H](c3ccccc3)N2[C@H](c2ccc(OCCO)cc2)[C@@]12C(=O)Nc1ccc(C#CCNC(N)=O)cc12`, 1.92 (inactive).
Same read-out and setting: with `CCCCN1CC=CC23O[C@@H]4C=CCCOC(=O)C4[C@H]2C(=O)N(CCO)[C@@H]3C1=O` (stereo not given in full) the figure was -0.19 (inactive); with `CN1C(=O)C2C=CC(C(O)c3ccc([N+](=O)[O-])cc3)N(Nc3ccccc3)C2C1=O` (stereo not given), 0.315 (inactive).
In the case of `CC(C)[Si]1(C(C)C)OCc2cc(-c3ccc(-c4ccc(Cl)c(Cl)c4)o3)nc(-c3ccc(Oc4ccccc4)cc3)c21`, the z-score is 2.3 (inactive).
As for `C=C1C(=O)C=C2CN(C(=O)c3ccccc3)[C@@](Cc3ccc(F)cc3)(C(=O)OC)[C@@H]12`, the z-score is -2.6 (inactive).
On to `CN(C)C(=O)[C@]1(CCS(=O)(=O)c2ccccc2)N=C(c2ccc(OCCCO)cc2)O[C@@H]1c1ccccc1CN=[N+]=[N-]`, for which the z-score is 2.18 (inactive).
As to `CN1C2C=C(c3ccc(CO)cc3)C(C3C(=O)N(C(N)=O)C(=O)C32)C1C1CC1` (stereo not given), the z-score is 1.2 (inactive).
Regarding `CCCNC(=O)[C@@]1(Sc2ccc(C)cc2)CC(=O)N(Cc2cc(C(F)(F)F)cc(C(F)(F)F)c2)[C@@H]1c1ccc(CO)cc1`, the z-score was -0.835 (inactive).
Turning to `COCCOC(=O)N1C(=O)[C@@]2(c3cc(C#CC4(O)CCCCCC4)ccc31)[C@H](C(N)=O)[C@H]1C(=O)O[C@H](c3ccccc3)[C@H](c3ccccc3)N1[C@@H]2c1ccc(OCCO)cc1`, the z-score is 5.03 (inactive).
On the same count and under the same terms, with `CC(C)C[C@@H]1NC(=O)[C@@H]2C[C@H](C(=O)NCCCCCNC(=O)CS)[C@H](c3ccc(O)cc3)N2C1=O` the figure was -1.65 (inactive); with `Cc1ccc(S(=O)(=O)N2[C@@H](c3ccccc3)C(C(=O)O)=CC[C@H]2c2ccc(F)cc2)cc1`, 0.311 (inactive).
The same measure, in the same setting: with `CCCCCN1CC=CC23O[C@@H]4/C=C\CCCOC(=O)C4[C@H]2C(=O)N(CCO)[C@@H]3C1=O` (stereo not given in full) the figure was -1.46 (inactive).
As for `C=C(C(=O)CC[C@@H](OC(=O)c1cccnc1)c1cccc(OCCO)c1)C(C)C`, the z-score is 1.04 (inactive).
Take `O=C1C2C=CC(C(O)C3CC=CCC3)N(Nc3ccc([N+](=O)[O-])cc3)C2C(=O)N1c1ccccc1` (stereo not given): the z-score is 2.22 (inactive).
In the case of `CCCCC(=C=CC[C@@H](O)c1ccccc1OCCO)C[C@@H](O)c1ccccn1`, the z-score was -1.14 (inactive).
Same read-out and setting: in the case of `COC(=O)[C@]1(Cc2ccccc2CN=[N+]=[N-])N=C(c2ccc(OCCCO)cc2)O[C@@H]1c1ccccc1N=[N+]=[N-]` it was 36.1 (active); in that of `COCCOC(=O)N1C(=O)[C@@]2(c3cc(C#CC4=CCCCC4)ccc31)[C@H](c1ccc(O)cc1)N1[C@H](c3ccccc3)[C@H](c3ccccc3)OC(=O)[C@H]1[C@@H]2C(=O)N1CCc2cc(OC)c(OC)cc2C1`, 0.543 (inactive); in that of `O=C(c1ccccc1)N1Cc2ccccc2C[C@@]2(N=C(c3ccc(OCCCO)cc3)O[C@H]2c2ccccc2)C1=O`, 5.51 (inactive).
The same measure, in the same setting: with `C=CC[C@]1(C(=O)NCCN2CCOCC2)N=C(c2ccc(OCCCO)cc2)O[C@H]1c1ccccc1` the figure was -1.15 (inactive).

The target in a further assay is Torsin-1A-interacting protein 2 (Homo sapiens) (UniProt Q8NFQ8). Nature of the assay: LULL1 binders on small-molecule microarray, primary screen, cell lysate, human LULL1 lysate, 635/667 nm fluorescence (AID 1092).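 Note: probe is lysate of COS7 cells overexpressing human LULL1; score merges per-feature 667 nm fluorescence with signal-to-noise.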 The following applies: hLULL1 lysate binding, 635 nm fluorescence, higher = more signal.
Torsin-1A-interacting protein 2 (Homo sapiens), sequence (Q8NFQ8 whole entry, looked up): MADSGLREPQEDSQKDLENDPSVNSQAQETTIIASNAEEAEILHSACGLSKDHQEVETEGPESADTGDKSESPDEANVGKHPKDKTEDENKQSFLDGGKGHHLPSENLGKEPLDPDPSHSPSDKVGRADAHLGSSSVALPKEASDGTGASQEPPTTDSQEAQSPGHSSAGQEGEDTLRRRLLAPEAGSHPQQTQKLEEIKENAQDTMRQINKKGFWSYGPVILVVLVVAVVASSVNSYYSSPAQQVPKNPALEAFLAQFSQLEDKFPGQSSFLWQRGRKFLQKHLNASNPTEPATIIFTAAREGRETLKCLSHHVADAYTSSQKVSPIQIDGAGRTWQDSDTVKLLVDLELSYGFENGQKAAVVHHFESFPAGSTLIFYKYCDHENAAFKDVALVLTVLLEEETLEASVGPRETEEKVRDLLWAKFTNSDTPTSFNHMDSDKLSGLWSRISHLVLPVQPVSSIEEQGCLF
The compound `COC(=O)C(CC#Cc1ccc2c(c1)[C@]1(C(=O)N2)[C@H](c2ccccc2OCCO)N2[C@H](c3ccccc3)[C@H](c3ccccc3)OC(=O)[C@H]2[C@@H]1C(=O)N1CCN(c2ncccn2)CC1)C(=O)OC` showed a composite z-score of 2.15.
Still for that read-out and setting: with `COC(=O)[C@@]1(Cc2ccc(F)cc2)[C@H]2c3cc(C(=O)N(C)C)n(Cc4ccc(C(F)(F)F)nc4)c3C[C@H]2CN1C(=O)c1ccccc1` the figure was 3.71; with `COCCCNC(=O)[C@]1(Cc2ccccc2CN=[N+]=[N-])N=C(c2ccc(OCCCO)cc2)O[C@@H]1c1ccccc1N=[N+]=[N-]`, 2.27; with `[N-]=[N+]=Nc1ccccc1C[C@]1(C(N)=O)COC(c2ccc(OCCCO)cc2)=N1`, 2.84.
In turn, `COc1cc(Cc2cc3c(c(-c4ccccc4)n2)[Si](C(C)C)(C(C)C)OC3)cc(OC)c1OC` returned a composite z-score of -0.501.
On the same count and under the same terms, in the case of `COC(=O)C[C@H]1O[C@]2(C(=O)N(C)c3ccccc32)[C@@H](C)[C@@H]1[Si](C)(C)c1ccccc1` it was 0.687; in that of `C=CC[C@H](O)c1ccc(O)c(F)c1`, -1.36; in that of `COc1ccc(CCNC(=O)[C@@H]2c3ccccc3C(=O)N(C(C)C)[C@H]2c2ccc(CO)cc2)cc1`, 2.05.
The same measure, in the same setting: in the case of `COC(=O)[C@@]1(Cc2ccc(F)cc2)[C@H]2c3cc(C(=O)N(C)C)n(CCF)c3C[C@H]2CN1C(=O)c1ccccc1` it was 2.35.
On to `Cc1ccc(N2C(=O)c3ccccc3[C@@H](C(=O)NCCN3CCOCC3)[C@@H]2c2ccc(CO)cc2)nc1`, for which the composite z-score is 0.58.
Compound `O=C/C=C/c1ccc(-c2ccccc2)cc1` gave a composite z-score of -0.7.
In the case of `CC[C@@H](O[Si](C#C[Si](C(C)C)(C(C)C)C(C)C)(C(C)C)C(C)C)c1cn([C@H](C)c2ccccc2)nn1`, the composite z-score came to 0.382.
The same measure, in the same setting: in the case of `CCOC(=O)C1=CCC(c2cccn2C(=O)OC(C)(C)C)N(S(=O)(=O)c2ccc(C)cc2)C1` (stereo not given) it was 3.36.
Same read-out and setting: in the case of `CC[C@@H]1C=C(C(=O)O)[C@H](c2cccc(Cl)c2)N1S(=O)(=O)c1ccc(C)cc1` it was 3.5; in that of `O=C1O[C@H](c2ccccc2)[C@H](c2ccccc2)N2[C@H]1[C@@H](C(=O)O)[C@]1(C(=O)Nc3ccccc31)[C@H]2c1ccc(OCCO)cc1`, 3.27.
Same read-out and setting: in the case of `COc1ccc(NN2C(C(O)c3ccc(F)cc3)C=CC3C(=O)N(C4CCCCC4)C(=O)C32)cc1` (stereo not given) it was 3.24.
With `C=CCNC(=O)[C@@H]1[C@H]2C(=O)O[C@H](c3ccccc3)[C@H](c3ccccc3)N2[C@H](c2ccc(OCCO)cc2)[C@@]12C(=O)Nc1ccc(C#CCNC(N)=O)cc12`, the composite z-score was 1.8.
Same read-out and setting: in the case of `CCCCN1CC=CC23O[C@@H]4C=CCCOC(=O)C4[C@H]2C(=O)N(CCO)[C@@H]3C1=O` (stereo not given in full) it was -0.248.
The same measure, in the same setting: in the case of `CN1C(=O)C2C=CC(C(O)c3ccc([N+](=O)[O-])cc3)N(Nc3ccccc3)C2C1=O` (stereo not given) it was 3.25.
On the same count and under the same terms, with `CC(C)[Si]1(C(C)C)OCc2cc(-c3ccc(-c4ccc(Cl)c(Cl)c4)o3)nc(-c3ccc(Oc4ccccc4)cc3)c21` the figure was -1.07; with `C=C1C(=O)C=C2CN(C(=O)c3ccccc3)[C@@](Cc3ccc(F)cc3)(C(=O)OC)[C@@H]12`, 3.47.
`CN(C)C(=O)[C@]1(CCS(=O)(=O)c2ccccc2)N=C(c2ccc(OCCCO)cc2)O[C@@H]1c1ccccc1CN=[N+]=[N-]` had a composite z-score of 3.48.
As to `CN1C2C=C(c3ccc(CO)cc3)C(C3C(=O)N(C(N)=O)C(=O)C32)C1C1CC1` (stereo not given), the composite z-score is -0.0967.
Consider `CCCNC(=O)[C@@]1(Sc2ccc(C)cc2)CC(=O)N(Cc2cc(C(F)(F)F)cc(C(F)(F)F)c2)[C@@H]1c1ccc(CO)cc1`, for which the composite z-score was 1.8.
Regarding `COCCOC(=O)N1C(=O)[C@@]2(c3cc(C#CC4(O)CCCCCC4)ccc31)[C@H](C(N)=O)[C@H]1C(=O)O[C@H](c3ccccc3)[C@H](c3ccccc3)N1[C@@H]2c1ccc(OCCO)cc1`, the composite z-score stood at 2.51.
The same measure, in the same setting: with `CC(C)C[C@@H]1NC(=O)[C@@H]2C[C@H](C(=O)NCCCCCNC(=O)CS)[C@H](c3ccc(O)cc3)N2C1=O` the figure was 2.21.
For the compound `Cc1ccc(S(=O)(=O)N2[C@@H](c3ccccc3)C(C(=O)O)=CC[C@H]2c2ccc(F)cc2)cc1`, the composite z-score was 4.08.
`CCCCCN1CC=CC23O[C@@H]4/C=C\CCCOC(=O)C4[C@H]2C(=O)N(CCO)[C@@H]3C1=O` (stereo not given in full) yielded a composite z-score of 3.42.
The same measure, in the same setting: with `C=C(C(=O)CC[C@@H](OC(=O)c1cccnc1)c1cccc(OCCO)c1)C(C)C` the figure was -0.826; with `O=C1C2C=CC(C(O)C3CC=CCC3)N(Nc3ccc([N+](=O)[O-])cc3)C2C(=O)N1c1ccccc1` (stereo not given), 3.22.
Still for that read-out and setting: with `CCCCC(=C=CC[C@@H](O)c1ccccc1OCCO)C[C@@H](O)c1ccccn1` the figure was 2.3; with `COC(=O)[C@]1(Cc2ccccc2CN=[N+]=[N-])N=C(c2ccc(OCCCO)cc2)O[C@@H]1c1ccccc1N=[N+]=[N-]`, 1.22; with `COCCOC(=O)N1C(=O)[C@@]2(c3cc(C#CC4=CCCCC4)ccc31)[C@H](c1ccc(O)cc1)N1[C@H](c3ccccc3)[C@H](c3ccccc3)OC(=O)[C@H]1[C@@H]2C(=O)N1CCc2cc(OC)c(OC)cc2C1`, 2.56.
The compound `O=C(c1ccccc1)N1Cc2ccccc2C[C@@]2(N=C(c3ccc(OCCCO)cc3)O[C@H]2c2ccccc2)C1=O` showed a composite z-score of 2.81.
The compound `C=CC[C@]1(C(=O)NCCN2CCOCC2)N=C(c2ccc(OCCCO)cc2)O[C@H]1c1ccccc1` had a composite z-score of 2.65.
